Source: PubChem (National Center for Advancing Translational Sciences (NCATS))
A549 tox-1 = Nrf2 qHTS screen for inhibitors: counterscreen for cytotoxicity; A549 ARE-Fluc cells, CellTiter-Fluor viability, 18-24 h; Potency, µM (series often up to 46 µM), without a hit: at the top dose activity change, negative = cytotoxicity, most hits filed as inhibitors; actives 0.16% (n = 390,000); AID 504648, 2011; further: potency means the concentration at half of the fitted maximal effect; on the % scale 0 is the no-effect control and ±100 the full control effect
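A549 ARE-Fluc cells in 5% FBS OPTI-MEM, 5000 cells/well, rested 2 h then exposed to compounds in concentration-response for 18-24 h at 37 °C. Viability by CellTiter-Fluor fluorescence (Ex 405/Em 525) after 30 min; luciferase luminescence (BugLite, 15 min, RT) read afterwards.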
Nrf2 inh = Nrf2 qHTS screen for inhibitors; Potency, µM (top dose mostly 46 µM), without a hit: top-dose activity change, negative = inhibition, usual class: inhibitors; AID 504444, 2011; A549 ARE-Fluc reporter, luciferase luminescence, 18-24 h; actives 2.1% (n = 360,000); further: potency means the concentration at half of the fitted maximal effect; on the % scale 0 is the no-effect control and ±100 the full control effect; nearly all actives have a fitted effect of over 60% in size
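Cells were seeded and rested 2 h, then exposed to compounds for 18-24 h. CellTiter-Fluor was read first as a viability measure. BugLite was added 15 min before the final luminescent read of ARE-luciferase activity in A549 cells.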
miR-21 reporter = qHTS Assay for Modulators of miRNAs and/orActivators of miR-21. Potency, µM (series often up to 38.3 µM), without a hit: at the top dose activity change, positive = activation, usual class: activators. AID 2288, 2010. HeLa miR-21 FLuc reporter, luciferase, 48 h. 340,000 tested, under 10 active;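 further: % of control where 0% means no effect; miR-21 action dims this reporter so a rising signal means less miR-21 action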
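Using DMEM plus 10% FBS, HeLa miR-21-FLuc cells are incubated with test compounds (final up to about 40uM) for 48 hours; firefly luciferase signal is then imaged following reagent-mediated lysis.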
ClpP mod = qHTS Assay for Activators of ClpP. ATP-dependent Clp protease proteolytic subunit (Bacillus subtilis (strain 168)), P80244. purified B. subtilis ClpP, FRET peptide cleavage, 20 min. Potency, µM (highest dose often 57.5 µM), without a hit: top-dose activity change, negative = active. actives 1.9% (n = 340,000). AID 651965, 2013; active means well fitted falling curve with a large enough effect; inconclusive means small, poorly fitted or top-dose-only effect; inactive means no such curve, though single readings can be large or run the other way; further: potency means the concentration at half of the fitted maximal effect; the source files actives as falling curves though it sought activators and does not explain the sign; nearly all actives have a fitted effect of over 65% in size
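FRET quenching reversal measured ClpP activation: 10 microg/mL B. subtilis ClpP at pH 8 with the FRET-FV decapeptide, read at 430 nm after 320 nm excitation. The 20-min minus 0-min signal was scaled between DMSO/no-enzyme wells and ADEP (5.8 microM final).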
TCR activator = Activators of T cell receptors: qHTS campaign; Potency, µM (series often up to 9.22 µM), for the others: top-dose activation of IL-2 secretion, most hits filed as activators; AID 504894, 2011; primary human leukocytes, anti-CD3, IL-2 HTRF, 48 h; 330,000 tested, under 10 active; further: % of control where 0% means no effect
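Primary human leukocytes were stimulated with a-CD3 beads plus compounds for 48 hr without co-stimulation; secreted IL-2 was quantified by HTRF using a-IL-2-K (europium cryptate) and a-IL-2-d2, excited at 320nm with acceptor emission read at 665nm.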
Nrf2 ARE act = qHTS of Nrf2 Activators; AREc32 ARE-luciferase reporter (MCF7-derived line), luminescence, 24 h; AID 624171, 2012; actives 0.31% (n = 410,000); Potency, µM (titrated, usually from 46.1 µM), for the others: top-dose activation, hits mostly activators; further: potency means the concentration at half of the fitted maximal effect; % of control where 0% means no effect; nearly all actives have a fitted effect of over 65% in size
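Quantitative high-throughput format: AREc32 reporter cells, 1000 per well, received compound by pin transfer and were incubated 24 hr at 37 deg C, 5% CO2, before Steady-Glo luminescence detection.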
FLuc enzyme inh = Nrf2 qHTS screen for inhibitors: Purified Fluc Biochemical Counterscreen for Hit Validation; shares compounds with Nrf2 inh; purified firefly luciferase, luminescence inhibition; Potency, µM (titrated, usually from 57.5 µM), for the others: at the highest dose activity change, negative = inhibition, actives largely listed as inhibitors; actives 4% (n = 1,400); AID 720522, 2013; further: potency means the concentration at half of the fitted maximal effect; on the % scale 0 is the no-effect control and ±100 the full control effect; nearly all actives have a fitted effect of over 65% in size
Target sequence (P08659 whole entry, looked up): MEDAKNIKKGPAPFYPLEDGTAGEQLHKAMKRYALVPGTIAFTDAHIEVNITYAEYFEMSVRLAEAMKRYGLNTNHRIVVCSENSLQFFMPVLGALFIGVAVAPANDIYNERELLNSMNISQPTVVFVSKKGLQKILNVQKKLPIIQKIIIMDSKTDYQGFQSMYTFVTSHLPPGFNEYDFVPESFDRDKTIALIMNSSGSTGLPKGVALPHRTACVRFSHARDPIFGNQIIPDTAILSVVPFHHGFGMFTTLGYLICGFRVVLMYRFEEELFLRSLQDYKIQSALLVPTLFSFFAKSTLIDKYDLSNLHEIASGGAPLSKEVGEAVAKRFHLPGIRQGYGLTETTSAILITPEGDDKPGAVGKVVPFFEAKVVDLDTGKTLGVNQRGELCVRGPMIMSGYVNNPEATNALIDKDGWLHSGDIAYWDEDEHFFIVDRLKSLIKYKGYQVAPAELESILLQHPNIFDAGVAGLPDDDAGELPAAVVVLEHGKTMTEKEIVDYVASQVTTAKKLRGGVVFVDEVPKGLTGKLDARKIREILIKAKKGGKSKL
A549 tox-2 = Nrf2 qHTS screen for inhibitors: A549 ARE-Fluc Cytotoxicity Counterscreen for Hit Validation; shares compounds with Nrf2 inh; A549 ARE-Fluc cells, cytotoxicity counterscreen; Potency, µM (doses to about 46.1 µM), inactives show top-dose activity change, negative = cytotoxicity, most hits filed as inhibitors; actives 2% (n = 1,400); AID 720523, 2013;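 further: potency means the concentration at half of the fitted maximal effect; cells exposed to compounds for 18 to 24 hours; on the % scale 0 is the no-effect control and ±100 the full control effect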
ARE-Fluc inh = Nrf2 qHTS screen for inhibitors: Nrf2 A549 ARE-Fluc Confirmation Assay for Hit Validation; AID 720524, 2013; Potency, µM (titrated, usually from 46.1 µM), inactives show top-dose activity change, negative = inhibition, most hits filed as inhibitors; shares compounds with Nrf2 inh; actives 74% (n = 1,400); A549 ARE-firefly luciferase reporter, luminescence; further: potency means the concentration at half of the fitted maximal effect; on the % scale 0 is the no-effect control and ±100 the full control effect; nearly all actives have a fitted effect of over 65% in size
* hit, by the source's call; ? = inconclusive; · = no result shown; [ ] = remark or other dose. Compounds with a hit are over-represented: about 3.7% of the library has one in this group of screens. Unless noted, the call rests on the fitted dose curve; in most records, active means well fitted curve in the direction sought with a large enough effect; inconclusive means small, poorly fitted or top-dose-only effect, or another doubt; inactive means no such curve, though single readings can be large; an effect the other way counts as inactive or inconclusive.

SMILES	A549 tox-1	Nrf2 inh	miR-21 reporter	ClpP mod	TCR activator	Nrf2 ARE act	FLuc enzyme inh	A549 tox-2	ARE-Fluc inh
Cc1cccc(C)c1NC(=O)CN(C)C(=O)c1cc(S(=O)(=O)N(C)C)ccc1N1CCCC1	-9%	-21%	·	-23%	-13%	0%	·	·	·
COc1ccc2c(c1)c(=O)oc1cc(OCC(=O)NC3CC3)ccc12	-11%	-8%	-8%	?	-13%	0%	·	·	·
CC(C)c1ccc(-n2c(-c3ccccc3)c[n+]3c2CCc2ccccc2-3)cc1	10µM*	2.1µM*	28%	·	-1%	24%	2%	?	2.6µM*
O=Nc1ccc(O)c2ncccc12	?	?	?	0%	4%	?	·	·	·
C=CCn1c(O)c(N=NC(=S)Nc2ccccc2F)c2cc(S(=O)(=O)N3CCOCC3)ccc21	?	5.8µM*	27%	-2%	2%	5%	1%	-28%	·
Cc1cc2nc(-c3ccc(SCC(=O)Nc4ccc(S(=O)(=O)N5CCCC5)cc4)nc3)[nH]c2cc1C	-7%	?	-33%	-5%	-2%[46.1 µM]	0%	·	·	·
Cc1c(/C=C/c2ccnc3ccccc23)ccc(N(C)C)c1C	·	·	·	0%	·	·	-21%	-16%	?
Cc1ccc(CCNc2ncnc(Cl)c2N)cc1	?	3.7µM*	·	·	7%	2%	?	-3%	?
O=C(NCC1COc2ccccc2O1)c1ccc(Br)s1 (centres undefined)	14%	33%	-49%	1%	-4%	7%	·	·	·
O=C(c1cccn2c(=O)c3ccccc3nc12)N1CCN(Cc2ccc3c(c2)OCO3)CC1	-2%	9%	-7%	?	0%	0%	·	·	·
CN(/N=C/c1ccccc1O)C(=S)c1ccccc1	1%	7%	-22%	1%	5%	7%	·	·	·
COc1ccc(C)cc1NC(=O)Cn1c(=O)cc(C)c2c(C)nn(C)c21	-3%	5.8µM*	9%	-1%	·	-1%	4%	-4%	2.3µM*
Cc1ccc(N2CC(C(=O)N(C)CC(=O)Nc3ccc(Cl)c(C(F)(F)F)c3)CC2=O)cc1 (centres undefined)	-16%	?	·	0%	-1%	0%	·	·	·
O=C(c1cc(COc2ccc3ncccc3c2)on1)N1CCCC1	3%	4.1µM*	0%	-14%	-17%	6%	?	-3%	?
O=C(Nc1ccc(Oc2cccnc2)nc1)c1ccc(C(F)(F)F)cc1	0%	5.8µM*	29%	·	-7%	0%	?	-5%	4.6µM*
Cc1cc(C)c(S(=O)(=O)Nc2cccc3cccnc23)c(C)c1	-16%	2.9µM*	·	·	·	·	0%	-23%	16µM*
